According to the antibiotic and cytotoxicity screens of Wong et al. (2023):
In all, about 39,000 compounds went through this assay and about 1,500 (3.8%) were called active. The sample holds actives, similar compounds and a random draw of the others, so the mix is not that of the screen.

Each compound was assayed on HSkMC (human skeletal muscle cells) (assay: cytotoxicity call (relative viability < 0.9)). Conditions: 10 µM.

Row | Compound | cytotoxicity call
1 | COc1ccc(COCC23Oc4ccccc4[C@H]([C@H]2CO[Si](C)(C)C(C)(C)C)n2c(c4ccccc4c(-c4ccccc4)c2=O)N3C)cc1 | active
2 | Cc1noc(C)c1NC(=O)Nc1ccc2c(c1)C(=O)N([C@@H](C)CO)C[C@H](C)[C@H](CN(C)Cc1ccc(C(=O)O)cc1)OCCCC[C@@H](C)O2 | inactive
3 | CC1(C)CC[C@]2(C(=O)O[C@@H]3O[C@H](CO[C@@H]4O[C@H](CO)[C@@H](O)[C@H](O)[C@H]4O)[C@@H](O)[C@H](O)[C@H]3O)CC[C@]3(C)C(=CC[C@H]4[C@@]5(C)CC[C@H](O[C@@H]6OC[C@H](O)[C@H](O)[C@H]6O)C(C)(C)[C@@H]5CC[C@]43C)[C@@H]2C1 | inactive
4 | C[C@H]1CN([C@@H](C)CO)C(=O)c2cc(NC(=O)Nc3ccc(F)cc3)ccc2O[C@H]1CN(C)Cc1ccc(Oc2ccccc2)cc1 | inactive
5 | Cc1noc(C)c1NC(=O)Nc1ccc2c(c1)CC(=O)N([C@H](C)CO)C[C@@H](C)[C@H](CN(C)S(=O)(=O)c1cccs1)O2 | inactive
6 | COc1ccc(NC(=O)Nc2ccc3c(c2)C(=O)N([C@@H](C)CO)C[C@@H](C)[C@@H](CN(C)C(=O)Nc2ccc4c(c2)OCO4)OCCCC[C@@H](C)O3)cc1 | inactive
7 | CO[C@@H]1CN(C)C(=O)c2ccc(NC(=O)NC(C)C)cc2OC[C@@H](C)N(Cc2ccc(-c3ccccn3)cc2)C[C@@H]1C | inactive
8 | Cc1noc(C)c1NC(=O)Nc1ccc2c(c1)C(=O)N([C@@H](C)CO)C[C@@H](C)[C@H](CN(C)C(=O)NC1CCCCC1)OCCCC[C@H](C)O2 | inactive
9 | Nc1ncnc2c1ncn2[C@H]1O[C@@H](CO)[C@H](O)[C@@H]1S | inactive
10 | C[C@H](CO)N1C[C@H](C)[C@@H](CN(C)Cc2ccc(Cl)c(Cl)c2)Oc2c(NC(=O)Nc3ccccc3)cccc2C1=O | active
11 | C[C@@H]1CCCCO[C@@H](CN(C)C(=O)Nc2ccccc2)[C@@H](C)CN([C@H](C)CO)C(=O)c2cc(NC(=O)c3ccccc3)ccc2O1 | inactive
12 | C[C@@H]1CN([C@H](C)CO)C(=O)Cc2cc(NC(=O)Nc3cccc4ccccc34)ccc2O[C@H]1CN(C)Cc1ccncc1 | inactive
13 | C[C@@H]1CCCCO[C@@H](CN(C)Cc2ccc3c(c2)OCO3)[C@@H](C)CN([C@@H](C)CO)C(=O)c2cc(NC(=O)Nc3ccc4c(c3)OCO4)ccc2O1 | inactive
14 | NCc1ccccc1-c1ccsc1 | inactive
15 | C[C@@H]1CCCCO[C@@H](CN(C)Cc2ccc(C(F)(F)F)cc2)[C@H](C)CN([C@H](C)CO)C(=O)c2cc(NC(=O)c3ccccc3)ccc2O1 | inactive
16 | C[C@@H]1CN([C@H](C)CO)C(=O)c2cc(NC(=O)CCN3CCOCC3)ccc2O[C@@H]1CN(C)CC1CC1 | inactive
17 | C[C@@H]1CN([C@@H](C)CO)C(=O)c2ccccc2-c2ccccc2CO[C@@H]1CN(C)Cc1ccccc1C(F)(F)F | inactive
18 | COc1ccc(S(=O)(=O)N2C[C@H](O)COC[C@@H]3O[C@@H](CC(=O)N[C@H]4CCN(Cc5ccccc5)C4)CC[C@H]32)cc1 | inactive
19 | CC(=O)N(C)C[C@@H]1Oc2ncc(C#C[C@@H](C)O)cc2C(=O)N([C@H](C)CO)C[C@@H]1C | inactive

Row | Compound | cytotoxicity call
20 | O=C(C[C@H]1CC[C@H]2[C@@H](COC[C@H](O)CN2S(=O)(=O)c2ccccc2)O1)NCCN1CCCCC1 | inactive
21 | COCCn1cc2c(n1)[C@H](CNC(=O)COC)OCC2 | inactive
22 | COc1cccc(S(=O)(=O)N(C)C[C@H]2OCc3cn(nn3)CCCC(=O)N([C@H](C)CO)C[C@H]2C)c1 | inactive
23 | C=C1C(c2ccc(C)cc2)=CCc2cc(C)cc(C)c21 | inactive
24 | C[C@@H]1CN([C@H](C)CO)C(=O)c2cc(N(C)C)ccc2O[C@@H](C)CCCCO[C@H]1CN(C)C(=O)Nc1ccc(C(F)(F)F)cc1 | inactive
25 | Nc1nc(=O)c2c(CCc3ccc(C(=O)NC(CCC(=O)[O-])C(=O)[O-])cc3)c[nH]c2[nH]1.[Na+].[Na+] (configuration not stated) | inactive
26 | C[C@H](CO)N1C[C@H](C)[C@@H](CN(C)Cc2ccc(Oc3ccccc3)cc2)Oc2c(NC(=O)Nc3ccccc3)cccc2C1=O | active
27 | C[C@@H]1CN([C@H](C)CO)C(=O)c2cc(C#Cc3ccccc3F)cnc2O[C@@H]1CN(C)C(=O)c1ccc2c(c1)OCO2 | inactive
28 | CC=Cc1ccc2n(c1=O)C[C@@H]1[C@@H](CO)[C@H](C(=O)NCC3CC3)[C@H]2N1S(=O)(=O)c1cn(C)cn1 | inactive
29 | CC(C)CC#Cc1ccc2c(c1)O[C@@H](CN(C)C(=O)c1cnccn1)[C@@H](C)CN([C@@H](C)CO)S2(=O)=O | inactive
30 | CNC(=O)C[C@H]1CC[C@@H]2[C@H](COC[C@H](O)CN2C(=O)c2ccccn2)O1 | inactive
31 | Cc1ccc(S(=O)(=O)Nc2ccc3c(c2)C(=O)N([C@H](C)CO)C[C@@H](C)[C@H](CN(C)Cc2ccc(Oc4ccccc4)cc2)O3)cc1 | active
32 | Cn1cnc(S(=O)(=O)N2C[C@@H](O)COC[C@@H]3O[C@H](CC(=O)NCc4cccc(F)c4)CC[C@H]32)c1 | inactive
33 | C[C@@H]1CCCCO[C@@H](CN(C)Cc2ccc(Cl)c(Cl)c2)[C@@H](C)CN([C@H](C)CO)C(=O)c2cc(NS(=O)(=O)c3ccc(F)cc3)ccc2O1 | inactive
34 | C[C@H](O)C(=O)Nc1c(I)c(C(=O)NC(CO)CO)c(I)c(C(=O)NC(CO)CO)c1I | inactive
35 | CC(=O)N(C)C1(c2ccccc2)CCN(CCC[C@]2(c3ccc(Cl)c(Cl)c3)CCCN(C(=O)c3ccccc3)C2)CC1 | active
36 | C[C@@H]1CN([C@@H](C)CO)C(=O)c2cccc(NC(=O)c3ccc(-c4nccs4)cc3)c2O[C@@H]1CN(C)Cc1ccc(C(F)(F)F)cc1 | inactive
37 | Cc1ccccc1S(=O)(=O)N(C)C[C@@H]1Oc2ccc(NC(=O)Nc3cc(Cl)cc(Cl)c3)cc2CC(=O)N([C@@H](C)CO)C[C@@H]1C | active
